The record followed here is PubChem BioAssay (NCATS).

Starred links: 1 amine or outer side, 2 acyl side, 3 side chain; linkers in the order of their positions; H or OH if unused. Positions of bridges follow the written chain, without caps; N, C: chain ends. Non-standard residues stand in square brackets, D forms with d. Residues, ends and D or L forms follow the SMILES beside them. Chains are numbered I, II in the order given. *: point of attachment. Actinocin(9to1) = Cc1c2oc3c(C)ccc(C(=O)[*:1])c3nc-2c(C(=O)[*:2])c(N)c1=O; NMeV = CN[CH](C(=O)O)C(C)C; Cbz = O=C(OCc1ccccc1)*; Sar = CNCC(=O)O

The assay can be described thus: High-throughput drug toxicity screening in the BPDCN cell line Gen2.2 (AID 1224824). Particulars: Gen2.2 BPDCN cells; at 45.8 µM (top of the series) unless noted. From the text:
Blastic plasmacytoid dendritic cell neoplasm (BPDCN) is a rare, aggressive and largely incurable hematologic malignancy originating from plasmacytoid dendritic cells (pDCs). Although an initial response to chemotherapy is common, BPDCN prognosis is extremely poor and most patients relapse with drug-resistant disease leading to a median overall survival of ~1 year after diagnosis. To explore novel potential therapeutic strategies in BPDCN, we performed a high-throughput drug toxicity screening in BPDCN cell liens, using of a library of 1,912 small molecules, enriched for compounds that are either approved or in early stages of development for cancer therapy.
A total of 500 exponentially growing Gen2.2 cells were seeded per well in 5 uL of media (RPMI + Glutamine, without phenol red plus10% FBS and 1X Pen/Strep) into 1536-well solid white high base tissue culture treated Greiner One Bio Plates (789173-F), using a multidrop combi dispenser and a small sterile cassette. Compounds and controls totaling 23nL per well (negative control DMSO and positive control 9.2 uM Bortezomib-final) were immediately added to the plates using a 1536 head pin tool from Kalypsys. The plates were then covered with stainless steel gasket lids from Kalypsys and incubated for 48 hours at 37C under 95% relative humidity with 5% CO2. After 48 hours, the plates were removed and allowed to reach room temperature before 3 uL of Cell Titer Glo reagent (Promega) were added using an Aurora Flying Reagent Dispenser Bioraptor. The plates were then spun at 1000 rpms to remove bubbles and incubated for 15 minutes at room temperature before reading on a ViewLux using a luminescent filter with a 10 second exposure. The relative luciferase units were used to calculated percent activity using DMSO as 100% and Bortezomib as 0%.
With `O=C(CN1C(=O)C2(CCCC2)NC[C@H]1c1cc(F)cc(F)c1)Nc1ccc2c(c1)C[C@@]1(C2)C(=O)Nc2ncccc21`, the cell viability, % of control (lower = more cytotoxic) is 124%.

As to `C#CCC(Cc1cnc2nc(N)nc(N)c2n1)c1ccc(C(=O)N[C@@H](CCC(=O)O)C(=O)O)cc1` (stereo not given in full), the cell viability, % of control (lower = more cytotoxic) is 51.7%.

For the compound `COc1cc([C@@H]2c3cc4c(cc3[C@H](O)[C@H]3COC(=O)[C@@H]23)OCO4)cc(OC)c1OC`, the cell viability, % of control (lower = more cytotoxic) is 21.3%.

For the compound `CCS(=O)(=O)Nc1ccc2[nH]c(O)c(C(=Nc3ccc(CN4CCCCC4)cc3)c3ccccc3)c2c1`, the cell viability, % of control (lower = more cytotoxic) turned out to be 2.51%.

Turning to `CC(Cc1ccc(O)c(O)c1)(NN)C(=O)O` (stereo not given), the cell viability, % of control (lower = more cytotoxic) was found to be 108%.

For the compound `CCCCCCCCCCCCc1ccc(S(=O)(=O)Nc2nncs2)cc1`, the cell viability, % of control (lower = more cytotoxic) was 86%.

Take `COc1cc(N2CCC(C(N)=O)CC2)ccc1Nc1nc(N)c(Cl)c(Nc2ccccc2S(=O)(=O)C(C)C)n1`: the cell viability, % of control (lower = more cytotoxic) came to 147%.

Regarding `Cc1cnc(Nc2ccc(CN3CCOCC3)cc2)nc1Nc1cccc(S(=O)(=O)NC(C)(C)C)c1`, the cell viability, % of control (lower = more cytotoxic) is 1.99%.

For the compound `CC(Oc1ccc(O)cc1)(P(=O)(O)O)P(=O)(O)O`, the cell viability, % of control (lower = more cytotoxic) stood at 123%.

Consider `CC1(C)CC(O)CC(C)(C)N1[O]`, for which the cell viability, % of control (lower = more cytotoxic) was 152%.

For `COC1=C(OC)C(=O)C(CC=C(C)CCC=C(C)CCC=C(C)CCC=C(C)CCC=C(C)CCC=C(C)CCC=C(C)CCC=C(C)CCC=C(C)CCC=C(C)C)=C(C)C1=O`, the cell viability, % of control (lower = more cytotoxic) is 125%.

In the case of `CC(C)C[C@@H](C=O)NC(=O)[C@H](CC(C)C)NC(=O)[C@H](CC(C)C)NC(=O)OCc1ccccc1` (Cbz-Leu-Leu-Leu-aldehyde), the cell viability, % of control (lower = more cytotoxic) was found to be 5.4%.

In the case of `CC(C)C[C@H](NC(=O)[C@@H](NC(=O)c1cccc(-c2ccccc2)n1)[C@@H](C)O)B(O)O`, the cell viability, % of control (lower = more cytotoxic) amounted to 3.77%.

Take `CC(C)(O)CC[C@@H](O)[C@](C)(O)[C@H]1CC[C@@]2(O)C3=CC(=O)[C@@H]4C[C@@H](O)[C@@H](O)C[C@]4(C)[C@@H]3CC[C@]12C`: the cell viability, % of control (lower = more cytotoxic) stood at 104%.

As for `O=C1CSC(=O)N1C(CCc1ccncc1)COc1ccc(-c2cccc([N+](=O)[O-])c2)cc1` (stereo not given), the cell viability, % of control (lower = more cytotoxic) was 188%.

As to `OCCNC1CCCc2c1[nH]c1ccc(-c3ccccc3)cc21` (stereo not given), the cell viability, % of control (lower = more cytotoxic) turned out to be 1.69%.

As for `CCN(CC)CCNC(=O)c1c(C)[nH]c(C=C2C(=O)Nc3ccc(F)cc32)c1C`, the cell viability, % of control (lower = more cytotoxic) turned out to be 7.6% [at 92.2 µM].

Take `Cc1onc(-c2ccccc2)c1C(=O)N[C@@H]1C(=O)N2[C@@H](C(=O)O)C(C)(C)S[C@@H]12`: the cell viability, % of control (lower = more cytotoxic) is 73.2%.

With `C[C@H](NC(=O)Cc1cc(F)cc(F)c1)C(=O)N[C@H](C(=O)OC(C)(C)C)c1ccccc1`, the cell viability, % of control (lower = more cytotoxic) was 89%.

With `CN(C)c1ccc2cc(C(=O)N[C@@H](CCCN=C(N)CCl)C(=O)NCc3ccccc3)ccc2c1`, the cell viability, % of control (lower = more cytotoxic) is 1.99%.

For the compound `O=C(C=CC=Cc1ccc2c(c1)OCO2)N1CCCCC1`, the cell viability, % of control (lower = more cytotoxic) worked out at 122%.

As to `CCNC(=O)c1cc2c(-c3cc(OCCN4CCCC4)c(Cl)cc3Cl)nc(N)nc2s1`, the cell viability, % of control (lower = more cytotoxic) came to 13.8%.

As for `CCCCOc1ccc(C(=O)Nc2ccc(F)cc2F)cc1`, the cell viability, % of control (lower = more cytotoxic) turned out to be 152%.

For the compound `CC(C)(O)[C@H]1CC[C@@](C)([C@H]2[C@@H](O)C[C@@]3(C)[C@@H]4C[C@H](O[C@@H]5O[C@H](CO)[C@@H](O)[C@H](O)[C@@H]5O)[C@H]5C(C)(C)[C@@H](O[C@@H]6OC[C@@H](O)[C@H](O)[C@@H]6O)CC[C@@]56C[C@@]46CC[C@]23C)O1`, the cell viability, % of control (lower = more cytotoxic) is 1050%.

As to `C[C@H](O)[C@@H]1C(=O)N2C(C(=O)O)=C(S[C@@H]3CN[C@H](CNS(N)(=O)=O)C3)[C@@H](C)[C@@H]12`, the cell viability, % of control (lower = more cytotoxic) was 119%.

As to `C[C@H](NC(=O)[C@@H](O)c1cc(F)cc(F)c1)C(=O)N[C@@H]1C(=O)N(C)c2ccccc2-c2ccccc21`, the cell viability, % of control (lower = more cytotoxic) was found to be 165%.

For the compound `CON=C(C(=O)N[C@@H]1C(=O)N2C(C(=O)O)=C(Cn3ccc(=N)n3CCO)CS[C@H]12)c1csc(N)n1`, the cell viability, % of control (lower = more cytotoxic) was 137%.

With `NC(=O)c1ncn([C@@H]2O[C@H](CO)[C@@H](O)[C@@H]2O)c1N`, the cell viability, % of control (lower = more cytotoxic) is 191%.

`CCCCCCCCCCCCCCCC(=O)OC[C@@H](NC(=O)C(Cl)Cl)[C@H](O)c1ccc([N+](=O)[O-])cc1`: the cell viability, % of control (lower = more cytotoxic) was 132%.

For `CCC(C=C[C@@H]1OC(=O)C=C[C@H]1C)=C[C@H](C)CC=CC(C)=C[C@@H](C)C(=O)[C@@H](C)[C@H](O)[C@@H](C)CC(C)=CC(=O)O`, the cell viability, % of control (lower = more cytotoxic) was found to be 5.63% [at 1.72 µM].

As to `OCc1ccccc1O[C@@H]1O[C@H](CO)[C@H](O)[C@H](O)[C@H]1O`, the cell viability, % of control (lower = more cytotoxic) came to 151%.

As for `Cn1c(Nc2ccc(C(F)(F)F)cc2)nc2cc(Oc3ccnc(-c4ncc(C(F)(F)F)[nH]4)c3)ccc21`, the cell viability, % of control (lower = more cytotoxic) was 9.63%.

As to `Cc1cnn(C)c1C(=O)Nc1cc(Nc2ccc3c(C=Cc4ccccn4)n[nH]c3c2)ccc1F`, the cell viability, % of control (lower = more cytotoxic) came out at 97.2%.

With `CCOC(=O)N1CCN([N+]([O-])=NOc2ccc([N+](=O)[O-])cc2C#N)CC1`, the cell viability, % of control (lower = more cytotoxic) was found to be 17.2%.

Consider `Cc1c2oc3c(C)ccc(C(=O)NC4C(=O)NC(C(C)C)C(=O)N5CCCC5C(=O)N(C)CC(=O)N(C)C(C(C)C)C(=O)OC4C)c3nc-2c(C(=O)NC2C(=O)NC(C(C)C)C(=O)N3CCCC3C(=O)N(C)CC(=O)N(C)C(C(C)C)C(=O)OC2C)c(N)c1=O` (stereo not given) (I: TVP[Sar][NMeV] / II: TVP[Sar][NMeV]; ester I:1-I:C, II:1-II:C; linker I:N-II:N via Actinocin(9to1); configuration not given here), for which the cell viability, % of control (lower = more cytotoxic) was 2.59%.

Consider `CC(=O)N[C@H]1[C@@H]([C@H](O)[C@H](O)CO)OC(C(=O)O)=C[C@@H]1N=C(N)N`, for which the cell viability, % of control (lower = more cytotoxic) amounted to 114%.

Consider `CC[C@H]1OC(=O)[C@H](C)[C@@H](O[C@H]2C[C@@](C)(OC)[C@@H](O)[C@H](C)O2)[C@H](C)[C@@H](O[C@@H]2O[C@H](C)C[C@H](N(C)C)[C@@H]2O)[C@](C)(OC)C[C@@H](C)C(=O)[C@H](C)[C@@H](O)[C@]1(C)O`, for which the cell viability, % of control (lower = more cytotoxic) was determined as 99.8%.

Regarding `N#CC(=Cc1ccc(O)c(O)c1)C(=O)NCc1ccccc1`, the cell viability, % of control (lower = more cytotoxic) came out at 70.4%.

`O=C(C[C@@H]1CC=CCCC(=O)O[C@H](c2ccccc2)CNC1=O)NCc1ccc(Cl)cc1`: the cell viability, % of control (lower = more cytotoxic) was determined as 17%.

`C[C@](Cc1c[nH]c2ccccc12)(NC(=O)OC1C2CC3CC(C2)CC1C3)C(=O)NC[C@H](NC(=O)CCC(=O)O)c1ccccc1` (stereo not given in full): the cell viability, % of control (lower = more cytotoxic) was determined as 308%.
